Sensor-assay potency score (higher = more potent) data for 40 sequences are collected here from the OligoGym collection.
Also: reference of the scale not given here.

One assay concerns the target RNF167. The assay can be described thus: pooled miR-30 sensor sort-seq; sequence = guide strand. The note with it: shRNA.
AAGACTGACCCATTGACCGGGG came in with a sensor-assay potency score (higher = more potent) of -0.25.

Consider TTCCGGGTCTGAGTGAGCCAGG, for which the sensor-assay potency score (higher = more potent) is -1.12.

In the case of TTGGTAAGTCGATTCCGCTGGA, the sensor-assay potency score (higher = more potent) stood at 0.395.

In turn, TACAACGAGCTATCATTACTGC had a sensor-assay potency score (higher = more potent) of -0.205.

As to TTTGGTAAGTCGATTCCGCTGG, the sensor-assay potency score (higher = more potent) was determined as 0.435.

TTCCTCTTGGTCTTCGTCCCCA yielded a sensor-assay potency score (higher = more potent) of -0.474.

As to TCACATTGTGTACTACAGCGGC, the sensor-assay potency score (higher = more potent) is -0.461.

TTGTGTACTACAGCGGCACCAT: the sensor-assay potency score (higher = more potent) was -0.0886.

On to TTCCTCACTATTCCACACCATG, for which the sensor-assay potency score (higher = more potent) was -1.35.

For the sequence ATGTGTAGGAATCTGTTTCAGT, the sensor-assay potency score (higher = more potent) is -0.804.

Sequence TACTCGGAGCTTCTCTCCCCAA had a sensor-assay potency score (higher = more potent) of -1.19.

The target of a further assay is RNF170. The assay is described as above. The settings on record: shRNA.
As for TAAGATAGAAAAAAGCTCCCAT, the sensor-assay potency score (higher = more potent) came out at 0.565.

TTAATCTAAGTAATTCTGGGGA displayed a sensor-assay potency score (higher = more potent) of 0.33.

ATTCTCTCCATAATAGATCTGG returned a sensor-assay potency score (higher = more potent) of -0.226.

Consider TATATTATCATATAGGTACCTG, for which the sensor-assay potency score (higher = more potent) was -0.52.

With TTATCATATAGGTACCTGCTGA, the sensor-assay potency score (higher = more potent) was -0.705.

The sequence TTCCAGACAACATAGAATCAAG showed a sensor-assay potency score (higher = more potent) of -0.928.

ATGCAATCTCAGAACATCCTGA: the sensor-assay potency score (higher = more potent) was -0.378.

In turn, TAATATTAGAACTTCAAACATG came in with a sensor-assay potency score (higher = more potent) of -0.991.

In turn, TACATTAGCTCAGATATCCTAG displayed a sensor-assay potency score (higher = more potent) of 0.22.

TAATTAATCTAAGTAATTCTGG: the sensor-assay potency score (higher = more potent) is -0.536.

In turn, TATAACTGAATCATCATCCAGT displayed a sensor-assay potency score (higher = more potent) of 0.606.

TAGATCCATAATTCTCTCCATA displayed a sensor-assay potency score (higher = more potent) of -0.793.

The target in another assay is RNF19A. Described as above. The note with it: shRNA.
As to TTATATAAGCAGCACATCGTGG, the sensor-assay potency score (higher = more potent) is -0.73.

As for ATTTCTTTCATACACAACCAAC, the sensor-assay potency score (higher = more potent) was -1.69.

For TACAGTGGTAGCAAAACTCTGT, the sensor-assay potency score (higher = more potent) is 0.121.

Regarding TCTGCTTGTACTTCCAACCTGT, the sensor-assay potency score (higher = more potent) amounted to 0.605.

Sequence TTGTCGAGCAGCATCACAGGTC displayed a sensor-assay potency score (higher = more potent) of 0.0826.

TATATTTAGAGATAAAACCTAT showed a sensor-assay potency score (higher = more potent) of -0.374.

On to TTTTGTAATACTTATAACCTAA, for which the sensor-assay potency score (higher = more potent) was -0.606.

TTTGTTGTTCTAACAACTGTGC had a sensor-assay potency score (higher = more potent) of -0.162.

As for TTGGGTTGTGTCTTGCTTCTGC, the sensor-assay potency score (higher = more potent) is 0.712.

As to TACATCTGCTTGTACTTCCAAC, the sensor-assay potency score (higher = more potent) is -0.763.

For the sequence TAACATAATAGGAACACCGATA, the sensor-assay potency score (higher = more potent) was -0.784.

Turning to TTTGTGCTTTGAAACATCCTTG, the sensor-assay potency score (higher = more potent) was found to be 0.0546.

The next assay concerns the target RNF219. Described as above. The settings on record: shRNA.
In turn, TCTGTTATCAACTTCAGCCTTC had a sensor-assay potency score (higher = more potent) of 0.456.

TTTTGGATAAACATAAGCCTGA showed a sensor-assay potency score (higher = more potent) of -0.319.

TCTGTCTGAAACAAGCAGCTTG: the sensor-assay potency score (higher = more potent) was -0.169.

Turning to TTCACTTGAATTTTTTAGCTGT, the sensor-assay potency score (higher = more potent) was 0.783.

On to TTGATCTGTGACTCCAAGCTGA, for which the sensor-assay potency score (higher = more potent) was found to be 0.034.
